The record followed here is PubChem BioAssay.

The subject of assay [1] is Plasmodium falciparum Sir2 (PF13_0152, Sir2A). Put plainly: Plasmodium falciparum Sir2A binding compounds – biochemical, small-molecule microarray, 635 nm fluorescence, primary screen (AID 1098).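 Note: score merges spot fluorescence intensity with its signal-to-noise ratio.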 The following applies: fluorescence 635 nm, higher = more signal.
Assay [2] can be described thus: probe aDKK1 binding to arrayed compounds – biochemical, biotinylated probe, 635/667 nm fluorescence, primary screen (AID 1099).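 Note: score merges 667nm spot fluorescence with signal to noise across triplicate slides.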 The following applies: small-molecule microarray, higher = more signal.
Assay [3] can be described thus: probe aCHRDL2 binding to arrayed compounds – biochemical, biotinylated probe, 635/667 nm fluorescence, primary screen (AID 1100). As to conditions: small-molecule microarray, higher = more signal.
Assay [4] can be described thus: change in splice reporter luminescence, either direction, cell-based, HEK293, spliceosome inhibition project, primary screen (AID 1101).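 Note: HEK293 cells carrying a splicing-competent luciferase reporter gene; test concentration not given here.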 As to conditions: HEK293 splicing luciferase reporter, 24 h, higher = more signal, called active from +8 up or from −8 down.
Assay [5] addresses Fibroblast growth factor 10 (Homo sapiens) (UniProt O15520). Put plainly: compounds binding fibroblast growth factor 10 – biochemical, small-molecule microarray, 635 nm fluorescence, primary screen (AID 1102). The following applies: FGF10 binding, fluorescence 635 nm, higher = more signal.
Assay [6] relates to glycogen synthase kinase-3 (GSK3A per assay name; protocol says GSK3B). Nature of the assay: compounds binding glycogen synthase kinase-3 – biochemical, small-molecule microarray, 635 nm fluorescence, GSK3A, primary screen (AID 1103). Note: the record names both GSK3A and GSK3B. As to conditions: fluorescence 635 nm, higher = more signal.
In assay [7] the target is Epidermal growth factor receptor (Homo sapiens) (UniProt P00533). Nature of the assay: compounds binding epidermal growth factor receptor – biochemical, small-molecule microarray, 635 nm fluorescence, primary screen (AID 1104).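 Note: score merges 667 nm emission intensity with spot signal to noise over triplicate slides.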 As to conditions: EGFR binding, higher = more signal.
Chain of Epidermal growth factor receptor (Homo sapiens) (P00533 whole entry, looked up): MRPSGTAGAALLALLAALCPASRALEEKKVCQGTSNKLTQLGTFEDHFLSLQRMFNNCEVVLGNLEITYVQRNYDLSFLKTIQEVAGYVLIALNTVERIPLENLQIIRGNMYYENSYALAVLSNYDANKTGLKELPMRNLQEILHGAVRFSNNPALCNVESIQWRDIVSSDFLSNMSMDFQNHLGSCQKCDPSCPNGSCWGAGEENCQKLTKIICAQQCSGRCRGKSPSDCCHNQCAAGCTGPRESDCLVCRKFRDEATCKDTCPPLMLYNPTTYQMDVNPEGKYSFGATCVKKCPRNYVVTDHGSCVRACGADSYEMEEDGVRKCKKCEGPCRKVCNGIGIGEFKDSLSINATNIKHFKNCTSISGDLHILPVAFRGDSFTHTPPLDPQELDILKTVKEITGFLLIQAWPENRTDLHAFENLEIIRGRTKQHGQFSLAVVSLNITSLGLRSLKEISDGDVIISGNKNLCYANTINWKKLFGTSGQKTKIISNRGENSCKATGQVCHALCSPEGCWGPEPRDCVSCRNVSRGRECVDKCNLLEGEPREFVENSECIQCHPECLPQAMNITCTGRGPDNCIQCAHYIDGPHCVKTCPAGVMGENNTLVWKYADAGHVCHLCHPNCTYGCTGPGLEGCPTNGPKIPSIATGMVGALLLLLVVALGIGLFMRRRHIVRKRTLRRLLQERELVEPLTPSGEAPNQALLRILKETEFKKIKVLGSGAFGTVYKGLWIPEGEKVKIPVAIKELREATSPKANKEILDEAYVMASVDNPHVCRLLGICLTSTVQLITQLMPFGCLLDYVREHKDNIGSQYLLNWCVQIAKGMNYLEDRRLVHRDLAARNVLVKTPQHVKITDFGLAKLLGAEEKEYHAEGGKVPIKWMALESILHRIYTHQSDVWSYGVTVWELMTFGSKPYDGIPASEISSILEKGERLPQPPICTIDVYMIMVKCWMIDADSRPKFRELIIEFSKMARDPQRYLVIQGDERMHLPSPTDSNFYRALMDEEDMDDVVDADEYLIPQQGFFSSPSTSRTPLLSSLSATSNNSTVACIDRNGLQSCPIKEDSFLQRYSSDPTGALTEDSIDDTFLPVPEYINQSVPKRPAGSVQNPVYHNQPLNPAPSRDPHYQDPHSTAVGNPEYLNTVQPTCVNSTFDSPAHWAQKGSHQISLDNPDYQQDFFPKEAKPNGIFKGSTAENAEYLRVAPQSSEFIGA
Assay [8] has as its target Follistatin-related protein 3 (Homo sapiens) (UniProt O95633). Put plainly: compounds binding follistatin-related protein 3 – biochemical, small-molecule microarray, 635 nm fluorescence, primary screen (AID 1105).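 Note: score merges emission near 667 nm and signal to noise per printed spot across three slides.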 The following applies: FSTL3 binding, higher = more signal.
Assay [9] concerns the target Dickkopf-related protein 1 (Homo sapiens) (UniProt O94907). Nature of the assay: small molecules binding DKK1 protein – biochemical, small-molecule microarray, 635 nm fluorescence scan, primary screen (AID 1106).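 Note: score merges emission near 667 nm with signal to noise over three replicate slides.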 As to conditions: higher = more signal.
The test system of assay [10] is Inhibin beta A chain (activin A). Nature of the assay: small molecules binding activin A – biochemical, small-molecule microarray, 635 nm fluorescence scan, primary screen (AID 1107).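 Note: mouse activin A protein probed at 4.33 µg/mL on printed slides; score merges bound-protein fluorescence near 667 nm with spot signal-to-noise.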 The following applies: INHBA, higher = more signal.
For assay [11], the system named is Human papillomavirus type 1a protein E7 (residues 44-93). Put plainly: small molecules binding HPV E7 44-93 – biochemical, small-molecule microarray, residues 44-93, 635 nm fluorescence, primary screen (AID 1108).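 Note: E7 fragment applied at 1 µg/mL in TBST for 1 h at 4 C; score combines spot fluorescence with its signal to noise ratio.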 As to conditions: fluorescence 635 nm, higher = more signal.
Assay [12] can be described thus: hepatitis C replication reporter changes, two-sided – Huh7 cells, luciferase reporter, HCV replication inhibitor project, primary screen (AID 1109).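 Note: huh7 hepatoma cells harbouring a luciferase neomycin HCV replicon reporter; luciferase luminescence as measure of HCV replicon replication; test concentration not given here.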 The following applies: Huh7 HCV replicon luciferase reporter, 48 h; higher = more signal.
The target in assay [13] is Left-right determination factor 2 (Homo sapiens) (UniProt O00292). Nature of the assay: small molecules binding LEFTY2 protein – biochemical, small-molecule microarray, 635 nm fluorescence scan, primary screen (AID 1110). As to conditions: higher = more signal.
Chain of Left-right determination factor 2 (Homo sapiens) (O00292 whole entry, looked up): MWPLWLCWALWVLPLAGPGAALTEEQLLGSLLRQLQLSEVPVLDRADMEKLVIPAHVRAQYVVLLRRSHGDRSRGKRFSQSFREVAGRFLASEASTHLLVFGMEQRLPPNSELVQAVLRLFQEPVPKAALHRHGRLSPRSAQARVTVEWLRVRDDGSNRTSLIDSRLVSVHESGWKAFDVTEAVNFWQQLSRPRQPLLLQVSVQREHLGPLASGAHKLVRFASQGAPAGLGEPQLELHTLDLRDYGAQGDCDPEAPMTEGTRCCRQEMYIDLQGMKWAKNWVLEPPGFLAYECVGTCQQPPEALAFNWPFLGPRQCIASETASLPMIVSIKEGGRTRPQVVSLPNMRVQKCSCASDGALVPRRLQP
The target of assay [14] is Calmodulin-1 (Homo sapiens) (UniProt P0DP23). Nature of the assay: small molecules binding calmodulin-1 with EGTA – biochemical, small-molecule microarray, Cy5-labelled CALM1, profiling panel (AID 1111).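 Note: labelled calmodulin applied in Tris saline Tween buffer holding calcium plus EGTA and DTT.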 The following applies: Cy5-CALM1 binding fluorescence, higher = more signal.
Assay [15] has the same target. Nature of the assay: small molecules binding Ca-loaded calmodulin-1 – biochemical, small-molecule microarray, Cy5-labelled CALM1, plus calcium, artefact control for SMM control-protein annotation, profiling panel (AID 1112).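 Note: score merges spot fluorescence with signal to noise from triplicate slides.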 The following applies: Cy5-CALM1 binding fluorescence, higher = more signal.
Assay [16] is described as follows: probe aWnt5a binding to arrayed compounds – biochemical, biotinylated probe, 635/667 nm fluorescence, primary screen (AID 1113).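 Note: score merges 667 nm fluorescence intensity with signal-to-noise per printed feature.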 The following applies: small-molecule microarray, higher = more signal.
Assay [17] is described as follows: probe aShh binding to arrayed compounds – biochemical, biotinylated probe, 635/667 nm fluorescence, primary screen (AID 1114).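 Note: probe is biotin-labelled aShh protein from a stem cell growth factor screen; measures binding of labelled protein to compounds printed on the slide; score merges feature fluorescence at 667 nm with signal-to-noise.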 The following applies: small-molecule microarray, higher = more signal.
The nature of assay [18]: probe aNog binding to arrayed compounds – biochemical, biotinylated probe, 635/667 nm fluorescence, primary screen (AID 1115).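 Note: probe is biotinylated aNog protein used at 0.15 µg/mL for 1 h at 4 C; z-score combines 667 nm fluorescence of each spot with its signal to noise.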 The following applies: small-molecule microarray, higher = more signal.
Assay [19] concerns the target Torsin-1A-interacting protein 1 (Homo sapiens) (UniProt Q5JTV8). Put plainly: compound microarray binding of lysate hLAP1 – cell lysate, small-molecule microarray, COS7 lysate, 635/667 nm fluorescence, primary screen (AID 1116). As to conditions: 635 nm fluorescence, higher = more signal.
Assay [20] concerns the target Alpha-bungarotoxin (Bungarus multicinctus) (UniProt P60615). Put plainly: compounds binding labelled alpha-BTX control protein – biochemical, small-molecule microarray, Alexa647 label, 635/667 nm fluorescence, artefact control for SMM control protein annotation, profiling panel (AID 1117). As to conditions: alpha-BTX-A647 binding fluorescence, higher = more signal.

Activity calls are given as the source filed them.

Chain of Fibroblast growth factor 10 (Homo sapiens) (O15520 whole entry, looked up): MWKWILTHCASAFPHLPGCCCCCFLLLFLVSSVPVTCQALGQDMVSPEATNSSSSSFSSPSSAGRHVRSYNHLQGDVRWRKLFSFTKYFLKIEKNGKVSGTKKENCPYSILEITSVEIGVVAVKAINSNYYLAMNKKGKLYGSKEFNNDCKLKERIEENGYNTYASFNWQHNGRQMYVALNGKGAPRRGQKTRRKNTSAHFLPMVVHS
Chain of Follistatin-related protein 3 (Homo sapiens) (O95633 whole entry, looked up): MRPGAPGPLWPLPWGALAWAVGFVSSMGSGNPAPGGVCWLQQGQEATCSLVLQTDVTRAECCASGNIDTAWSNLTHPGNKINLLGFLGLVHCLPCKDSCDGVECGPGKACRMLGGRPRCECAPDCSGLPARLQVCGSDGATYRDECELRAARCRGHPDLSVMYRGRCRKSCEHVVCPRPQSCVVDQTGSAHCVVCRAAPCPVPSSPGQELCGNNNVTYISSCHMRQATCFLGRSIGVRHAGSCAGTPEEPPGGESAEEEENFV
Chain of Torsin-1A-interacting protein 1 (Homo sapiens) (Q5JTV8 whole entry, looked up): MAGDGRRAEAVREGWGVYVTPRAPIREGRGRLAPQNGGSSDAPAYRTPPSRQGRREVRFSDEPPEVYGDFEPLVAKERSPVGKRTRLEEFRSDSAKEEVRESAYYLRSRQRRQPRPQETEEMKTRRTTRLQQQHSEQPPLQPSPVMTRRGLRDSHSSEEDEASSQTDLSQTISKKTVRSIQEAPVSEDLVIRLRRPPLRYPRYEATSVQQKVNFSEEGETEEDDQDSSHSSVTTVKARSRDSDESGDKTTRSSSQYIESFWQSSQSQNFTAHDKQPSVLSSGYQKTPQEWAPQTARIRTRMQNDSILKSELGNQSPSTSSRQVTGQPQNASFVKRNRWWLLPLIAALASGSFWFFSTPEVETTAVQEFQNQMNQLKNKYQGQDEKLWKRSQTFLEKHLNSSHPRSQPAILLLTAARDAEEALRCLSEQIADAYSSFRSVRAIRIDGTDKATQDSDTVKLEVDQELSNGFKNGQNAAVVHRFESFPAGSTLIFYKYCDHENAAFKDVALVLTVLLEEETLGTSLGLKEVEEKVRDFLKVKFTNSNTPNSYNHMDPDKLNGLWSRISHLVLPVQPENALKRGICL
Chain of Alpha-bungarotoxin (Bungarus multicinctus) (P60615 whole entry, looked up): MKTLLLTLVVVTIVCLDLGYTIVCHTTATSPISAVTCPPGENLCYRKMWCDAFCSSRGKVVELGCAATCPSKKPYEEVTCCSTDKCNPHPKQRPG
Chain of Dickkopf-related protein 1 (Homo sapiens) (O94907 whole entry, looked up): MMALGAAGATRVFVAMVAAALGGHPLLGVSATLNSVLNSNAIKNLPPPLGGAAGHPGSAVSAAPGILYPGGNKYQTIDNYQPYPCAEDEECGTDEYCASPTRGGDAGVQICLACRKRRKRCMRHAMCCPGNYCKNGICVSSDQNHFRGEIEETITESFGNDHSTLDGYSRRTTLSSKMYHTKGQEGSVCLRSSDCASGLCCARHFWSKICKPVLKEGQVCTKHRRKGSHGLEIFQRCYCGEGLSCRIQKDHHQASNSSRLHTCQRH

`CCN(CC)c1ccc(N2CC=CC34O[C@@H]5C=CCCOC(=O)C5[C@H]3C(=O)N(CCO)[C@@H]4C2=O)cc1` (stereo not given in full): the composite z-score in assay [1] was -0.0437; in [2], -0.289; in [3] it was 0.269; in assay [5] it was -0.504; in [6] it was -0.908; in assay [7], -0.869. Besides, the composite z-score is -1.45 in assay [8]; -0.351 in [9]; -0.589 in assay [10]; -0.595 in [11]; -1.37 in assay [13]; -0.547 in assay [14]. Moreover, the composite z-score in [15] was -0.183; in assay [16], -0.214; in [17] it was -0.26; in assay [18], 2.13; in [19] it was -1.01; in assay [20] it was 0.253. In addition, the z-score in [4] is -0.688 (inactive); in [12], -0.362.

For `CCOC(=O)C[C@H]1[C@H](OC(=O)c2ccccc2-c2ccccc2)[C@@H](NC(=O)c2ccccc2)c2cc(OCCCO)ccc2N1C(=O)c1ccccc1`, the composite z-score in [1] was -0.242; in assay [2], 0.0316; in assay [3] it was -0.375; in [5], 0.645; in [6], 0.459; in [7], -0.106. In addition, the composite z-score is 0.284 in assay [8]; 0.169 in [9]; 0.169 in assay [10]; 0.374 in assay [11]; 0.345 in assay [13]; 0.114 in assay [14]. Also, the composite z-score in [15] is 0.148; in [16], -0.0425; in assay [17], -0.0146; in assay [18], -0.0926; in [19], -0.244; in assay [20], 0.0475. The z-score in assay [4] was 0.0178 (inactive); in [12], -0.843.

In the case of `Cc1ccc(S[C@]2(C(=O)NC(C)C)CC(=O)N(Cc3ccccc3Cl)[C@@H]2c2ccc(CO)cc2)cc1`, the composite z-score in assay [1] is 1.23; in assay [2] it was 0.17; in assay [3], 0.865; in [5], -0.465; in assay [6] it was -0.628; in [7], -1.04. Besides, the composite z-score was -1.2 in [8]; -1.47 in [9]; -0.318 in assay [10]; 0.949 in assay [11]; -1.76 in [13]; -0.142 in [14]. The composite z-score in assay [15] is 0.214; in [16], -0.154; in assay [17], -0.0035; in [18] it was -0.429; in [19], 0.98; in assay [20], 1.07. In addition, the figures for the z-score in assay [4] and in assay [12] were -0.864 (inactive) and -1.81, respectively.

Consider `CCOC(=O)C=Cc1cc(F)ccc1O`, for which the composite z-score was 0.188 in [1]; -0.137 in assay [2]; -0.31 in assay [3]; 0.168 in [5]; -0.126 in assay [6]; 0.0683 in [7]. The composite z-score was 0.0871 in assay [8]; -0.258 in [9]; 0.835 in [10]; 0.261 in [11]; -0.251 in assay [13]; -0.297 in assay [14]. Also, the composite z-score is -0.352 in assay [15]; -0.0462 in [16]; 0.0469 in [17]; -0.181 in assay [18]; -0.207 in assay [19]; 0.0531 in [20]. For the same molecule, the z-score in assay [4] was -1.37 (inactive); in assay [12] it was -1.36.

For `CCCNC(=O)[C@@]1(C)c2ccccc2C(=O)N(Cc2ccccc2)[C@H]1c1ccc(CO)cc1`, the composite z-score in [1] is 0.956; in assay [2], 0.74; in assay [3] it was 0.963; in assay [5], 0.391; in assay [6], -0.136; in [7], -1.54. Besides, the composite z-score in assay [8] was -0.487; in [9], -0.766; in assay [10] it was -0.765; in [11], 0.391; in assay [13] it was -0.626; in [14] it was -0.0596. Moreover, the composite z-score in [15] was 0.095; in assay [16], -0.197; in [17], -0.0421; in [18] it was -0.378; in assay [19], 0.78; in [20], -0.612. Further, the z-score in assay [4] was 1.34 (inactive); in assay [12] it was 0.398.

Turning to `COCCOC(=O)N1C(=O)[C@@]2(c3cc(C#CCNC(N)=O)ccc31)[C@H](c1ccc(O)cc1)N1[C@H](c3ccccc3)[C@H](c3ccccc3)OC(=O)[C@H]1[C@@H]2C(=O)N1CCN(c2ncccn2)CC1`, the composite z-score in assay [1] stood at 1.55; in assay [2], 0.607; in [3], 0.762; in [5], 0.811; in assay [6], 0.907; in [7] it was 0.279. The composite z-score was 0.751 in [8]; 0.0805 in assay [9]; 0.311 in assay [10]; 0.855 in assay [11]; 0.315 in assay [13]; 2.03 in [14]. For the same molecule, the composite z-score in assay [15] is 0.762; in assay [16], -0.219; in assay [17] it was 1.78; in assay [18], -0.48; in assay [19] it was 1.82; in assay [20] it was 1.52. In addition, the results for the z-score in assay [4] and in assay [12] were 0.41 (inactive) and -1.3, respectively.
